Measurements reported in the supplement of paper PMC8728848.
Many of the other results were omitted from the sample, so the strongest signals are more common in it than they were.

Tests used:
Assay in all cases: glycan array binding signal (z-score within array); higher = stronger binding
Conditions in all cases: glycan notation: IUPAC condensed, linker removed
[1] = molecular target: Fuc(a1-2)Gal(b1-3)GlcNAc(b1-2)Man(a1-3)[Fuc(a1-2)Gal(b1-3)GlcNAc(b1-2)Man(a1-6)]Man(b1-4)GlcNAc(b1-4)[Fuc(a1-6)]GlcNAc
Outline: (§1)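 The binding signal is a Z-score computed within each array and averaged over linkers. Arrays of the same protein sequence at different concentrations or buffers were also averaged together. Data originate from 3228 arrays in the Consortium for Functional Glycomics database, kept only where the protein sequence was available.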

[2] = molecular target: Fuc(a1-2)Gal(b1-3)[Fuc(a1-4)]GlcNAc(b1-3)[Fuc(a1-3)[Gal(b1-4)]GlcNAc(b1-6)]Gal(b1-4)Glc
Outline: as §1

[3] = molecular target: Fuc(a1-2)Gal(b1-3)[Fuc(a1-4)]GlcNAc(b1-3)[Gal(b1-4)GlcNAc(b1-6)]Gal(b1-4)Glc
Outline: as §1

[4] = molecular target: Fuc(a1-2)Gal(b1-4)[Fuc(a1-3)]GlcNAc(b1-3)GalNAc
Outline: as §1

[5] = molecular target: Fuc(a1-2)[Gal(a1-3)]Gal(b1-4)Glc
Outline: as §1

[6] = molecular target: Fuc(a1-2)[Gal(a1-3)]Gal(b1-4)GlcNAc(b1-3)GalNAc
Outline: as §1

[7] = molecular target: Fuc(a1-2)[GalNAc(a1-3)]Gal
Outline: as §1

[8] = molecular target: Fuc(a1-2)[GalNAc(a1-3)]Gal(b1-3)GlcNAc(b1-3)GalNAc
Outline: as §1

[9] = molecular target: Fuc(a1-2)[GalNAc(a1-3)]Gal(b1-4)[Fuc(a1-3)]GlcNAc
Outline: as §1

[10] = molecular target: Fuc(a1-2)[GalNAc(a1-3)]Gal(b1-4)[Fuc(a1-3)]GlcNAc(b1-3)GalNAc
Outline: as §1

[11] = molecular target: Fuc(a1-2)[GalNAc(b1-3)]Gal
Outline: as §1

[12] = molecular target: Fuc(a1-3)[Gal(b1-4)]Glc6S
Outline: as §1

[13] = molecular target: Fuc(a1-3)[Gal(b1-4)]GlcNAc(b1-3)GalNAc
Outline: as §1

[14] = molecular target: Gal(b1-3)[Fuc(a1-4)]GlcNAc(b1-2)Man(a1-3)[Gal(b1-3)[Fuc(a1-4)]GlcNAc(b1-2)Man(a1-6)]Man(b1-4)GlcNAc(b1-4)GlcNAc
Outline: as §1

[15] = molecular target: Gal(b1-3)[Fuc(a1-4)]GlcNAc(b1-2)Man(a1-3)[Gal(b1-3)[Fuc(a1-4)]GlcNAc(b1-2)Man(a1-6)]Man(b1-4)GlcNAc(b1-4)[Fuc(a1-6)]GlcNAc
Outline: as §1

[16] = molecular target: Gal(b1-4)Glc6S
Outline: as §1

[17] = molecular target: Gal(b1-4)GlcNAc(b1-2)[Gal(b1-4)GlcNAc(b1-4)]Man(a1-3)[GlcNAc(b1-4)][Gal(b1-4)GlcNAc(b1-2)Man(a1-6)]Man(b1-4)GlcNAc(b1-4)GlcNAc
Outline: as §1

[18] = molecular target: Gal(b1-4)GlcNAc(b1-3)Gal(b1-4)[Fuc(a1-3)GlcNAc(b1-6)]Gal(b1-4)Glc
Outline: as §1

[19] = molecular target: Gal3S6S(b1-4)GlcNAc6S
Outline: as §1

[20] = molecular target: GalNAc(a1-3)GalNAc(b1-3)Gal(a1-4)Gal(b1-4)Glc
Outline: as §1

[21] = molecular target: GalNAc(b1-6)GalNAc
Outline: as §1

[22] = molecular target: Glc(a1-6)Glc(a1-6)Glc
Outline: as §1

[23] = molecular target: GlcA(b1-3)GlcNAc
Outline: as §1

[24] = molecular target: GlcNAc(a1-4)Gal(b1-4)GlcNAc(b1-3)Gal(b1-4)GlcNAc(b1-3)Gal(b1-4)GlcNAc
Outline: as §1

[25] = molecular target: GlcNAc(b1-2)Man(a1-3)[GlcNAc(b1-2)Man(a1-6)]Man(b1-4)GlcNAc(b1-4)GlcNAc
Outline: as §1

[26] = molecular target: GlcNAc(b1-3)Gal(b1-4)GlcNAc(b1-3)Gal(b1-4)GlcNAc
Outline: as §1

[27] = molecular target: GlcNAc(b1-3)GalNAc
Outline: as §1

[28] = molecular target: GlcNAc(b1-3)[GlcNAc(b1-4)][GlcNAc(b1-6)]GlcNAc
Outline: as §1

[29] = molecular target: Kdn(a2-3)Gal(b1-3)GlcNAc
Outline: as §1

[30] = molecular target: Man(a1-2)Man(a1-3)[Man(a1-2)Man(a1-6)]Man(a1-6)[Man(a1-2)Man(a1-2)Man(a1-3)]Man
Outline: as §1

[31] = molecular target: Man(b1-4)GlcNAc
Outline: as §1

[32] = molecular target: Neu5Ac(a2-3)Gal(b1-4)[Fuc(a1-3)]GlcNAc(b1-3)GalNAc
Outline: as §1

[33] = molecular target: Neu5Ac(a2-3)[GalNAc(b1-4)]Gal(b1-4)GlcNAc
Outline: as §1

[34] = molecular target: Neu5Ac(a2-6)Gal(b1-4)GlcNAc
Outline: as §1

[35] = molecular target: Neu5Ac(a2-8)Neu5Ac(a2-8)Neu5Ac
Outline: as §1

[36] = molecular target: Neu5Ac(a2-6)Gal(b1-4)GlcNAc(b1-2)Man(a1-3)Man(b1-4)GlcNAc(b1-4)GlcNAc
Outline: as §1

[37] = molecular target: Neu5Ac(a2-6)GalNAc
Outline: as §1

[38] = molecular target: Neu5Ac(a2-6)GalNAc(b1-4)GlcNAc
Outline: as §1

[39] = molecular target: Neu5Ac(a2-8)Neu5Ac(a2-8)Neu5Ac(a2-8)Neu5Ac(a2-3)[GalNAc(b1-4)]Gal(b1-4)Glc
Outline: as §1

[40] = molecular target: Neu5Ac(b2-6)Gal(b1-4)GlcNAc
Outline: as §1

[41] = molecular target: Neu5Gc(a2-3)Gal(b1-4)GlcNAc
Outline: as §1

B1: pullulanase (Streptococcus pyogenes), Q8KLP1 (protein)
chain: MKKKVNQGSKRYQYLLKKWGIGFVIAATGTVMLGCIPSILTHQVAAKTIVGLARDEAQQGDGNAKSGDGFQSSSKEAKPVLDSSSANPASIAEHHLRMHFKTLPAGESLGSLGLWVWGDVDQPSKDWPNGAITMTKAKKDDYGYYLDVPLAAKHRQQVSYLINNKAGENLSKDQHIPLLTPKMNEVWIDENYHAHAYRPLKKGYLRINYHNQSGHYDNLAVWTFKDVKTPTTDWPNGLDLSHKGPYGAYVDVPLKEGANEIGFLILDKSKTGDAIKVQPKDYLFKELDNHTQVFVKDTDPKVYNNPYYIDQVSLKGAEQTTPNEIKAIFTTLDGLDEDAVKQNIKITDKAGKTVAIDELTLDKDKSVMTLKGDFKAQGAVYTVTFGEVSQVARQSWQLKDKLYAYDGELGATLAKDGSVDLALWSPSADSVKVVVYDKQDQTKVVGQADLTKSDKGVWRAHLTSDSVKGISDYTGYYYLYEITRGQEKVMVLDPYAKSLAAWNDATATDDIKTAKAAFIDPSKLGPTGLDFAKINNFKKREDAIIYEAHVRDFTSDKALEGKLTHPFGTFSAFVEQLDYLKDLGVTHVQLLPVLSYFYANELDKTRSTAYTSSDNNYNWGYDPQHYFALSGMYSANPNDPALRIAELKNLVNEIHKRGMGVIFDVVYNHTARTYLFEDLEPNYYHFMNADGTARESFGGGRLGTTHAMSRRILVDSITYLTREFKVDGFRFDMMGDHDAAAIEQAFKAAKAINPNTIMIGEGWRTYQGDEGKKEIAADQDWMKATNTVGVFSDDIRNTLKSGFPNEGTAAFITGGAKNLEGLFKTIKAQPSNFEADAPGDVVQYIAAHDNLTLHDVIAKSINKDPKVAEEEIHKRIRLGNTMILTAQGTAFIHSGQEYGRTKQLLNPDYKTKVSDDKVPNKATLIDAVAQYPYFIHDSYDSSDAVNHFDWAKATDSIAHPISNQTKAYTQGLIALRRSTDAFTKATKAEVDRDVTLITQAGQDGIQQEDLIMGYQTVASNGDRYAVFVNADNKTRKVVLPQAYRYLLGAQVLADAEQVGVTAIAKPKGVQFTKEGLTIDGLTALVLKVSSKTANPSQQKSQTDNHQTKTPDGSKDLDKSLMTRPKRAKTNQKLPKTGEAPSKGLLAAGVALLLLAISLLMKRQKD
- glycan array binding signal (z-score) [1]: 1.26
- glycan array binding signal (z-score) [2]: 4.09
- glycan array binding signal (z-score) [3]: -1.13
- glycan array binding signal (z-score) [4]: 3.14
- glycan array binding signal (z-score) [5]: -0.403
- glycan array binding signal (z-score) [6]: -0.009
- glycan array binding signal (z-score) [7]: -0.236
- glycan array binding signal (z-score) [8]: 2.51
- glycan array binding signal (z-score) [9]: -0.025
- glycan array binding signal (z-score) [10]: 1.05
- glycan array binding signal (z-score) [11]: -0.628
- glycan array binding signal (z-score) [12]: -0.252
- glycan array binding signal (z-score) [13]: 0.189
- glycan array binding signal (z-score) [14]: 6.24
- glycan array binding signal (z-score) [15]: 2.86
- glycan array binding signal (z-score) [16]: -0.375
- glycan array binding signal (z-score) [17]: 0.829
- glycan array binding signal (z-score) [18]: -0.926
- glycan array binding signal (z-score) [19]: -0.367
- glycan array binding signal (z-score) [20]: -1.28
- glycan array binding signal (z-score) [21]: -0.145
- glycan array binding signal (z-score) [22]: 2.49
- glycan array binding signal (z-score) [23]: 2.61
- glycan array binding signal (z-score) [24]: 0.594
- glycan array binding signal (z-score) [25]: -0.014
- glycan array binding signal (z-score) [26]: -1.14
- glycan array binding signal (z-score) [27]: 0.154
- glycan array binding signal (z-score) [28]: -0.834
- glycan array binding signal (z-score) [29]: -0.039
- glycan array binding signal (z-score) [30]: 0.204
- glycan array binding signal (z-score) [31]: 0.398
- glycan array binding signal (z-score) [32]: 2.87
- glycan array binding signal (z-score) [33]: -0.879
- glycan array binding signal (z-score) [34]: 2.52
- glycan array binding signal (z-score) [35]: -0.738

B2: RS2L (Ralstonia solanacearum), B5RXL5_RALSO (protein)
chain: MAQQGVFTLPANTSFGVTAFANAANTQTIQVLVDNVVKATFTGSGTSDKLLGSQVLNSGSGAIKIQVSVNGKPSDLVSNQTILANKLNFAMVGSEDGTDNDYNDGIAVLNWPLG
- glycan array binding signal (z-score) [36]: -0.245
- glycan array binding signal (z-score) [37]: -0.244
- glycan array binding signal (z-score) [38]: -0.242
- glycan array binding signal (z-score) [35]: -0.243
- glycan array binding signal (z-score) [39]: -0.22
- glycan array binding signal (z-score) [40]: -0.252
- glycan array binding signal (z-score) [41]: -0.242
